# Measured values taken from PMC7862700, “An all-to-all approach to the identification of sequence-specific readers for epigenetic DNA modifications on cytosine”.
# Key:
# Test in all cases: DAPPL (digital affinity profiling via proximity ligation, sequencing); 10 mM Tris-HCl pH 7.5, 50 mM NaCl, 1 mM DTT, 4% glycerol, room temperature, 30 min; GST-TFs on glutathione beads, 16-mer random dsDNA library, 0.1% formaldehyde crosslink after washing; high values mean tight binding
# FLI1 = molecular target: T1, FLI1 (Homo sapiens, UniProt Q01543 1-452); details: protein: recombinant; tags: N-terminal GST; dsDNA, one strand shown
# T1 sequence: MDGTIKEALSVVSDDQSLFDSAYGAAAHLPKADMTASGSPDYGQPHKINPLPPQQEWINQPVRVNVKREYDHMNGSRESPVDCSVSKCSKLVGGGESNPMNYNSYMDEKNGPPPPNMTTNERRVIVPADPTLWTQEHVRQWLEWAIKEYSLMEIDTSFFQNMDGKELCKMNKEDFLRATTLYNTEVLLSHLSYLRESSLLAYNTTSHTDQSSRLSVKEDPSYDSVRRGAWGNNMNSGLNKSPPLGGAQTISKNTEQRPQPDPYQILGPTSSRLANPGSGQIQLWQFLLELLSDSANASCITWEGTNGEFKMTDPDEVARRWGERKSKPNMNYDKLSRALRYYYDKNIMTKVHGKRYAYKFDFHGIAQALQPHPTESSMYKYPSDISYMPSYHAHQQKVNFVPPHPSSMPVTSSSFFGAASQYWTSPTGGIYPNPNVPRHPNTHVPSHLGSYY
# Outline: (§1)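 Beads coated with glutathione captured GST-fused human transcription factors that had been expressed in yeast, and the factors were then given DNA barcodes and pooled with a tag-only sample. The pools were incubated with 200 nmole of a random double-stranded 16-mer DNA library in Tris/NaCl/DTT/glycerol buffer for 30 min at room temperature, washed, crosslinked with 0.1% formaldehyde and proximity-ligated with BsaI/T4 ligase at 37 °C for 1 h. PCR amplification and Illumina NextSeq500 sequencing came last. Binding signal is each hexamer's read frequency for a factor divided by its frequency for the tag-only sample.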
# ELK1 = molecular target: T2, ELK1 (Homo sapiens, UniProt P19419 1-428); details: protein: recombinant; tags: N-terminal GST; dsDNA, one strand shown
# T2 sequence: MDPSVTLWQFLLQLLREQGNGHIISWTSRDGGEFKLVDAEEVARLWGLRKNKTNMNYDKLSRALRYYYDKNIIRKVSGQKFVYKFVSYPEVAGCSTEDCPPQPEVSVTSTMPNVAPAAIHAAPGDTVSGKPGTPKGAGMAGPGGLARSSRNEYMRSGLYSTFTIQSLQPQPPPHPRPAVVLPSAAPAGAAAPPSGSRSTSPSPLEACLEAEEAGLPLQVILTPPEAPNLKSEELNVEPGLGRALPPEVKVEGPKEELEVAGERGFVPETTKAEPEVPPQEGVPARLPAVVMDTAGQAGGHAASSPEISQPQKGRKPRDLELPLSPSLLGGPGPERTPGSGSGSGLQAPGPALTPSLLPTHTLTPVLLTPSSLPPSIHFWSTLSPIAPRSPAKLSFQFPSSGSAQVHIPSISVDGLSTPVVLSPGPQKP
# Outline: as §1
# GABPA = molecular target: T3, GABPA (Homo sapiens, UniProt Q06546 1-454); details: protein: recombinant; tags: N-terminal GST; dsDNA, one strand shown
# T3 sequence: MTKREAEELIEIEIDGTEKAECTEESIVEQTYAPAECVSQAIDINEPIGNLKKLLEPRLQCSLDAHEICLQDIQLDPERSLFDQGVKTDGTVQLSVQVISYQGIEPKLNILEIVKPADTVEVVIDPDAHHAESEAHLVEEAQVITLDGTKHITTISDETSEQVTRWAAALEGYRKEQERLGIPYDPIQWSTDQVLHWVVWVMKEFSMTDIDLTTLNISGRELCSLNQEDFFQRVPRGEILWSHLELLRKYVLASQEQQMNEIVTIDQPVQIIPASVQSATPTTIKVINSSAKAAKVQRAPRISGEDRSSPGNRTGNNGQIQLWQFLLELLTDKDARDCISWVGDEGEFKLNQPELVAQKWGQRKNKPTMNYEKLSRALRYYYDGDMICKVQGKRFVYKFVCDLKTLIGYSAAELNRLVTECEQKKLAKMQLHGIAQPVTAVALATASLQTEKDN
# Outline: as §1
# ERG = molecular target: T4, ERG (Homo sapiens, UniProt P11308 1-479); details: protein: recombinant; tags: N-terminal GST; dsDNA, one strand shown
# T4 sequence: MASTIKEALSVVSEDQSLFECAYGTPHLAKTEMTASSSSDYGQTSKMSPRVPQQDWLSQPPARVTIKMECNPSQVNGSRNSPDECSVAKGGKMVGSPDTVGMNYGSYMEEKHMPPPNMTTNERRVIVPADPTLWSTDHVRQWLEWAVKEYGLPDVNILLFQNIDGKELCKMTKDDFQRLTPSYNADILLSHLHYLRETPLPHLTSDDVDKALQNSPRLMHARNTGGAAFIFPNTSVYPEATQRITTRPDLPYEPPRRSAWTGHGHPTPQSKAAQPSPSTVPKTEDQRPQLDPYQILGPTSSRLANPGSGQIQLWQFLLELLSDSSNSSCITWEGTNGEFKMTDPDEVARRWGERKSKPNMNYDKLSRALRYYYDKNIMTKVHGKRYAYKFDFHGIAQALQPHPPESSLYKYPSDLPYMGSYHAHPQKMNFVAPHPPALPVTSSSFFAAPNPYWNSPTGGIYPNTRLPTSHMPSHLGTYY
# Outline: as §1
# ELF1 = ELF1 (Homo sapiens, UniProt P32519 1-619); details: protein: recombinant; tags: N-terminal GST; dsDNA, one strand shown
# Outline: as §1
# EHF = molecular target: T5, EHF (Homo sapiens, UniProt Q9NZC4 1-300); details: protein: recombinant; tags: N-terminal GST; dsDNA, one strand shown
# T5 sequence: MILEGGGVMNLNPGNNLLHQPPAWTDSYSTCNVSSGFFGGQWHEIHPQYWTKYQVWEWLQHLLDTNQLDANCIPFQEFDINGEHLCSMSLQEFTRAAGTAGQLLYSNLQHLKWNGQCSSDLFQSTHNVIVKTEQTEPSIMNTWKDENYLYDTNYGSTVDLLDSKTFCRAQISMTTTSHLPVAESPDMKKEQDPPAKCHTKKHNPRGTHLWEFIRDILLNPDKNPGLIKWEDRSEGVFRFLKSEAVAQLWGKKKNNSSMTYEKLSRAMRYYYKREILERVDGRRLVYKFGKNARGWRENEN
# Outline: as §1
# SPI1 = SPI1 (Homo sapiens, UniProt P17947 1-270); details: protein: recombinant; tags: N-terminal GST; dsDNA, one strand shown
# Outline: as §1
# SPIB = SPIB (Homo sapiens, UniProt Q01892 1-262); details: protein: recombinant; tags: N-terminal GST; dsDNA, one strand shown
# Outline: as §1
# ELK3 = molecular target: T6, ELK3 (Homo sapiens, UniProt P41970 1-407); details: protein: recombinant; tags: N-terminal GST; dsDNA, one strand shown
# T6 sequence: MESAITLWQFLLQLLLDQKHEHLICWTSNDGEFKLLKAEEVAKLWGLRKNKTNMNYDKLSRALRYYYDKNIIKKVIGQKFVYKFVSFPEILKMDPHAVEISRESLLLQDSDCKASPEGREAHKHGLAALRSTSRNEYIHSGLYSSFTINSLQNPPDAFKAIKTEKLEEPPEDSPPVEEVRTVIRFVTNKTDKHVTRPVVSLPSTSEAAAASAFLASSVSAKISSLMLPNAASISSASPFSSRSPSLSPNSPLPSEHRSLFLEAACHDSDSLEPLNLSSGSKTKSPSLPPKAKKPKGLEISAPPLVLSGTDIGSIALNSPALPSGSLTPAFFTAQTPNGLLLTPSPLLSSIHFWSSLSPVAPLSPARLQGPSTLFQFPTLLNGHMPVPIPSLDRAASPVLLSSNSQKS
# Outline: as §1
# FEV = molecular target: T7, FEV (Homo sapiens, UniProt Q99581 1-238); details: protein: recombinant; tags: N-terminal GST; dsDNA, one strand shown
# T7 sequence: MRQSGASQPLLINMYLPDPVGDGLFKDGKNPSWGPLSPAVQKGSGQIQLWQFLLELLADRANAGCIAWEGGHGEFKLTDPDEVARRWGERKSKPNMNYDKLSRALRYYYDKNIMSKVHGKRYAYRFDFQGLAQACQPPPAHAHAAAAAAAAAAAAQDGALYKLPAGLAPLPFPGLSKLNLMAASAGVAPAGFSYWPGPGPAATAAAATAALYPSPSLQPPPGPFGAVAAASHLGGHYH
# Outline: as §1
# ETV5 = ETV5 (Homo sapiens, UniProt P41161 1-510); details: protein: recombinant; tags: N-terminal GST; dsDNA, one strand shown
# Outline: as §1
# HSF1 = HSF1 (Homo sapiens, UniProt Q00613 1-529); details: protein: recombinant; tags: N-terminal GST; chain copies: 3; dsDNA, one strand shown
# Outline: as §1
# SPIC = molecular target: T8, SPIC (Homo sapiens, UniProt Q8N5J4 1-248); details: protein: recombinant; tags: N-terminal GST; dsDNA, one strand shown
# T8 sequence: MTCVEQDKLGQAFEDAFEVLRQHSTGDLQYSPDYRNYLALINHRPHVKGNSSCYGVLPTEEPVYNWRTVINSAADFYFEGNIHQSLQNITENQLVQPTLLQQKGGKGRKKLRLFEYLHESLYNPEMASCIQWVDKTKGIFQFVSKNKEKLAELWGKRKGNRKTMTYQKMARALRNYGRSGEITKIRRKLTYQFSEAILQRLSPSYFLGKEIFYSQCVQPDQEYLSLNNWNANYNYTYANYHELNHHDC
# Outline: as §1
# ELF4 = ELF4 (Homo sapiens, UniProt Q99607 1-663); details: protein: recombinant; tags: N-terminal GST; dsDNA, one strand shown
# Outline: as §1
# ELK4 = molecular target: T9, ELK4 (Homo sapiens, UniProt P28324-2 1-405); details: protein: recombinant; tags: N-terminal GST; dsDNA, one strand shown
# T9 sequence: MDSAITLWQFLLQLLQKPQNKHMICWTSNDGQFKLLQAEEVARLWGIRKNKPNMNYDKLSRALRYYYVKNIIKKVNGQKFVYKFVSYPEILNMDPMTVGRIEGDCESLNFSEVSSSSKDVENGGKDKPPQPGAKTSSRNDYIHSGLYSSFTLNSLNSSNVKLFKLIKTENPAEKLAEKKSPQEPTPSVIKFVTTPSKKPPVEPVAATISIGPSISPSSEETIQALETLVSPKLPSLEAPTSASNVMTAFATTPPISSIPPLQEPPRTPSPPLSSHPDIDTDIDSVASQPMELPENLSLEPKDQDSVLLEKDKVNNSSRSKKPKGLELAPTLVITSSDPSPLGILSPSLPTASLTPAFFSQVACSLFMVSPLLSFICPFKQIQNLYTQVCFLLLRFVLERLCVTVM
# Outline: as §1
# ETV2 = molecular target: T10, ETV2 (Homo sapiens, UniProt O00321 1-342); details: protein: recombinant; tags: N-terminal GST; dsDNA, one strand shown
# T10 sequence: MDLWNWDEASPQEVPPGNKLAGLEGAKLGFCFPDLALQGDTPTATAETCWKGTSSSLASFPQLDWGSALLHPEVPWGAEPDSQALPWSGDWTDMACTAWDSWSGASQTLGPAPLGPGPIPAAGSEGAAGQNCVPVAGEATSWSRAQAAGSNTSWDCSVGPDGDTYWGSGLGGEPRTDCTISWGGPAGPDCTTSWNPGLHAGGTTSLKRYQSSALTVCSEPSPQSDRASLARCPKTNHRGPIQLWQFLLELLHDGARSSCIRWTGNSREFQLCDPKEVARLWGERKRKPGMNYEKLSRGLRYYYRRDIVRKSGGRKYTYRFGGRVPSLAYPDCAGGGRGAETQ
# Outline: as §1
# ELF3 = molecular target: T11, ELF3 (Homo sapiens, UniProt P78545 1-371); details: protein: recombinant; tags: N-terminal GST; dsDNA, one strand shown
# T11 sequence: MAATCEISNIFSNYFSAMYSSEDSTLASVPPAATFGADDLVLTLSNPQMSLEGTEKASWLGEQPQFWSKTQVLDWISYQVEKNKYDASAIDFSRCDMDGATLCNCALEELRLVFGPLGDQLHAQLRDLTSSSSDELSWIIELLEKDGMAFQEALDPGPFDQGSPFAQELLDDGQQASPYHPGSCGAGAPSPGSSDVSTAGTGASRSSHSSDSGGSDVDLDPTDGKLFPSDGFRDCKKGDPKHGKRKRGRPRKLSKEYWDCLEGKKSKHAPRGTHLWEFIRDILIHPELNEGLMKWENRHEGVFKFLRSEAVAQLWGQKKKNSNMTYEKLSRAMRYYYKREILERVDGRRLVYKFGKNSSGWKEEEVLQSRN
# Outline: as §1
# CRX = CRX (Homo sapiens, UniProt O43186 1-299); details: protein: recombinant; tags: N-terminal GST; dsDNA, one strand shown
# Outline: as §1
# ETV1 = ETV1 (Homo sapiens, UniProt P50549 1-477); details: protein: recombinant; tags: N-terminal GST; dsDNA, one strand shown
# Outline: as §1
# Chain of CRX (O43186 whole entry): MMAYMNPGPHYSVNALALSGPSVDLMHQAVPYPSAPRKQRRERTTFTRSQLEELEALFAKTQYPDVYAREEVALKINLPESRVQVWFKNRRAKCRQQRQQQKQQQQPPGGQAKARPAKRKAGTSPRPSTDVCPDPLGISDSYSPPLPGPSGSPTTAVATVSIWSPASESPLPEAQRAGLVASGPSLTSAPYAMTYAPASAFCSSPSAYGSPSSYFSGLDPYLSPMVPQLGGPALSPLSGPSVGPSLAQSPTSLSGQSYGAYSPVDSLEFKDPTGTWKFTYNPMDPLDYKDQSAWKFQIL
# Chain of ETV1 (P50549 whole entry): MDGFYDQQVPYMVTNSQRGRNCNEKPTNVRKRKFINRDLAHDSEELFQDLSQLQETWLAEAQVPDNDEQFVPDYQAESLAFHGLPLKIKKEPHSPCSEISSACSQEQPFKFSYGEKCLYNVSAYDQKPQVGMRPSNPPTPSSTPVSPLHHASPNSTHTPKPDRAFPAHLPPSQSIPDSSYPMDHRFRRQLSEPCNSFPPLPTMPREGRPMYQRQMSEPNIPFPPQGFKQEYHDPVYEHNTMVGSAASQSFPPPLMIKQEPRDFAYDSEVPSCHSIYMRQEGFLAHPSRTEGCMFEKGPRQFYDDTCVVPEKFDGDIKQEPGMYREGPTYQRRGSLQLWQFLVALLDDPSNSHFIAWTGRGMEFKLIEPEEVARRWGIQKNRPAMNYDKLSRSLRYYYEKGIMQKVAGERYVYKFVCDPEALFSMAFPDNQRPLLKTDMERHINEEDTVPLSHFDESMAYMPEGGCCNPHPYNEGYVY
# Chain of SPIB (Q01892 whole entry): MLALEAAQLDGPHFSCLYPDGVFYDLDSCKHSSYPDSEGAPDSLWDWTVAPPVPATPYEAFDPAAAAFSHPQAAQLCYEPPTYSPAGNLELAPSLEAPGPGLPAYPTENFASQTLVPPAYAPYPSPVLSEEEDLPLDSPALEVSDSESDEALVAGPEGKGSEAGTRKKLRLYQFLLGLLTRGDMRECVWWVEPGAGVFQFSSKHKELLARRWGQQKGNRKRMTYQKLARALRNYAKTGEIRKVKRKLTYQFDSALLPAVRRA
# Chain of HSF1 (Q00613 whole entry): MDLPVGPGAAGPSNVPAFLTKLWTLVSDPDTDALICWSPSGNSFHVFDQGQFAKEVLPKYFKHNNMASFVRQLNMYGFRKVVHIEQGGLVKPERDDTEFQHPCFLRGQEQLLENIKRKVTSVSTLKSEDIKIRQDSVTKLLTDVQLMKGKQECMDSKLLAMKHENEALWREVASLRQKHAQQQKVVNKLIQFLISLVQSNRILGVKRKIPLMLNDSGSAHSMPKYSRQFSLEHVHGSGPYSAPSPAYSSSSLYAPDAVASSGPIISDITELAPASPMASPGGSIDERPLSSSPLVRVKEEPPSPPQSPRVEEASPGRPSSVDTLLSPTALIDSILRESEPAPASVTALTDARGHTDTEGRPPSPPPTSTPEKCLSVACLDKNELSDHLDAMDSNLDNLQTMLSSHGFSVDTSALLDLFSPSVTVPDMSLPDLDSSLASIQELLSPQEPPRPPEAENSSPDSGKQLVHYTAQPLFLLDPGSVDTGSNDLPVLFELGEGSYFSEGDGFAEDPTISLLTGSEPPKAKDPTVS
# Chain of ELF1 (P32519 whole entry): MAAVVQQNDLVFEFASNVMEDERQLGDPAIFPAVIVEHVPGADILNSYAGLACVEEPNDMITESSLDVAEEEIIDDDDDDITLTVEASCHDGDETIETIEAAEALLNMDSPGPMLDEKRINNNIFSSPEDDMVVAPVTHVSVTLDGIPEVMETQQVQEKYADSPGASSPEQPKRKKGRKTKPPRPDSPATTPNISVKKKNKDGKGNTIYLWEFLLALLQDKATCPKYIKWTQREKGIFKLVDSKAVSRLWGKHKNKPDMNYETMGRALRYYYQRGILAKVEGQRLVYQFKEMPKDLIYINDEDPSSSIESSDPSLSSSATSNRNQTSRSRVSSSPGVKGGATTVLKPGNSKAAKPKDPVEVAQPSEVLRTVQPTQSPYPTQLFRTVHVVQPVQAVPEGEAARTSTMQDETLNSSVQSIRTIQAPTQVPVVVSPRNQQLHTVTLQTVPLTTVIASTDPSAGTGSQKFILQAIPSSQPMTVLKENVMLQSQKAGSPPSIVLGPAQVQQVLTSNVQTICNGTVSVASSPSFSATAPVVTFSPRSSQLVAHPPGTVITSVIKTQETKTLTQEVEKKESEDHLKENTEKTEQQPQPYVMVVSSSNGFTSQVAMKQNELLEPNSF
# Chain of ETV5 (P41161 whole entry): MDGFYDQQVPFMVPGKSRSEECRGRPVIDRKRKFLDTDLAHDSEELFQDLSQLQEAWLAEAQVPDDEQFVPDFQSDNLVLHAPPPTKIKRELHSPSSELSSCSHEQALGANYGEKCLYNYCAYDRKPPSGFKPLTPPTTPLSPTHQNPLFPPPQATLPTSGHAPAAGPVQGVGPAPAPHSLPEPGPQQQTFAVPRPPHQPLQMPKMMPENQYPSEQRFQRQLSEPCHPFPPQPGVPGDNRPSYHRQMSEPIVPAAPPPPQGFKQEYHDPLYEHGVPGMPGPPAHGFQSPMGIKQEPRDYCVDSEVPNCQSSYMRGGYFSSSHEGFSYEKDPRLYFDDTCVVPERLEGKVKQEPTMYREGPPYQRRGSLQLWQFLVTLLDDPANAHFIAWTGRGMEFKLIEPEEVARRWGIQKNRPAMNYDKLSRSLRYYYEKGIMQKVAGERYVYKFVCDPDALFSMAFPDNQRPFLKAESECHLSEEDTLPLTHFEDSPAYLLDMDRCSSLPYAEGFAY
# Chain of ELF4 (Q99607 whole entry): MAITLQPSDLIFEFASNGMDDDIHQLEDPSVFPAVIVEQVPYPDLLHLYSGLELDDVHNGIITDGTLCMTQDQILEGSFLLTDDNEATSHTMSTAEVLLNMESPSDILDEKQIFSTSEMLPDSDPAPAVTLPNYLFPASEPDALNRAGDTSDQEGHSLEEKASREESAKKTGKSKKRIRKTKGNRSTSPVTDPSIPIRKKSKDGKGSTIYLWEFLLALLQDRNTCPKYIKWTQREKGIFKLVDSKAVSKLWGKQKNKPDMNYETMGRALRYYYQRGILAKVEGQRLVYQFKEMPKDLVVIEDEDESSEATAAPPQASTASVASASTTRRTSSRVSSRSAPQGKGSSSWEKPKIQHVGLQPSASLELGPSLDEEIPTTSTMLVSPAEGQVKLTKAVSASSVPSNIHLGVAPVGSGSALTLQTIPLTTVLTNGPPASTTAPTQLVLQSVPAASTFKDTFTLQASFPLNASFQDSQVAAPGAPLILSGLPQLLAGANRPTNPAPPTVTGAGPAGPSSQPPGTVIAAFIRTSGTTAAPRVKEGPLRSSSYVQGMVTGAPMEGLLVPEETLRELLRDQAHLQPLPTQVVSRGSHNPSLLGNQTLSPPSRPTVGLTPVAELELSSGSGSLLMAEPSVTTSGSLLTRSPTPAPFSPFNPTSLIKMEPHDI
sequence,measurement,setting,value
CGAAAC,binding signal,FLI1,"1.14 fold enrichment (6-mer frequency, TF over GST control)"
same,binding signal,ELK1,"1.15 fold enrichment (6-mer frequency, TF over GST control)"
same,binding signal,GABPA,"1.08 fold enrichment (6-mer frequency, TF over GST control)"
same,binding signal,ERG,"1.21 fold enrichment (6-mer frequency, TF over GST control)"
same,binding signal,ELF1,"1.23 fold enrichment (6-mer frequency, TF over GST control)"
same,binding signal,EHF,"1.17 fold enrichment (6-mer frequency, TF over GST control)"
same,binding signal,SPI1,"1.21 fold enrichment (6-mer frequency, TF over GST control)"
same,binding signal,SPIB,"1.16 fold enrichment (6-mer frequency, TF over GST control)"
same,binding signal,ELK3,"1.07 fold enrichment (6-mer frequency, TF over GST control)"
same,binding signal,FEV,"1.2 fold enrichment (6-mer frequency, TF over GST control)"
same,binding signal,ETV5,"1.25 fold enrichment (6-mer frequency, TF over GST control)"
same,binding signal,HSF1,"1.58 fold enrichment (6-mer frequency, TF over GST control)"
same,binding signal,SPIC,"1.27 fold enrichment (6-mer frequency, TF over GST control)"
same,binding signal,ELF4,"1.2 fold enrichment (6-mer frequency, TF over GST control)"
same,binding signal,ELK4,"1.15 fold enrichment (6-mer frequency, TF over GST control)"
same,binding signal,ETV2,"1.22 fold enrichment (6-mer frequency, TF over GST control)"
same,binding signal,ELF3,"1.15 fold enrichment (6-mer frequency, TF over GST control)"
same,binding signal,CRX,"1.02 fold enrichment (6-mer frequency, TF over GST control)"
same,binding signal,ETV1,"1.21 fold enrichment (6-mer frequency, TF over GST control)"
